Assay results: the supplement of paper PMC4466236
The full ranking holds about 33,000 sequences; the median of “E-score (dimensionless, -0.5 to 0.5)” is about -0.058, and the highest 2% start at about 0.35. This excerpt belongs to a sample that is enriched for the highest values.

test system: MvaT; assay: PBM 8-mer E-score (mean of HK and ME arrays) (E-score (dimensionless, -0.5 to 0.5)); higher = stronger relative binding preference
Procedure: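 Protein binding microarray: GST-tagged full-length MvaT (P. aeruginosa PAO1) bound to two universal double-stranded 60-mer arrays (ME and HK), each with a constant 25-mer primer and a variable 35-mer region covering all 8-mers. The 8-mer E-score (rank-based, range -0.5 to 0.5, >0.45 = specific binding) is the mean of the two arrays.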

Sequence | PBM 8-mer E-score
GGGTTCAC | -0.111
CTGTTATA | 0.359
CTCAAGGA | -0.151
AGGCGAGA | -0.0992
ATTATTTA | 0.44
GATTAAGA | 0.157
ATATTTGG | 0.177
CTGTTTCA | -0.122
GAGGAATC | -0.0683
AGTGGTAG | 0.00056
CTGAATTA | 0.266
AAGTACTC | 0.137
CTACATTA | 0.241
CGTAATAC | 0.208
GTTAAATA | 0.396
ACATCCCA | -0.00783
ACTGAAAG | -0.0474
CAATTATC | 0.264
ATATTACA | 0.386
AAGTTATA | 0.442
ACATTAGG | 0.0719
GAATATCC | 0.0901
CTGTATAA | 0.264
GATATTCC | 0.229
ACATTAAT | 0.382

Sequence | PBM 8-mer E-score
AATACAAG | 0.208
CTTTTGGC | -0.0767
GAACATAA | 0.256
ATAACTGC | 0.286
TCTAGGCA | -0.16
GTCTGAGA | -0.139
ATCAAGGC | -0.14
GAAATACA | 0.0961
TAATATAA | 0.463
GATATTGA | 0.228
CTATAACA | 0.297
ATATCGCA | 0.208
CAATAATA | 0.418
GGAAGTTA | 0.227
AAAGGTCC | -0.197
GGCCCACC | -0.28
ACTAGGCT | -0.105
CAGTTGCG | -0.0888
ACTAGTAA | 0.24
CACAGACG | -0.11
CCATATAC | 0.153
GATTAAAC | 0.191
ATCATTAC | 0.235
AGCATATA | 0.383
AACTCGGT | -0.0107

Sequence | PBM 8-mer E-score
AACTAGTT | 0.392
AAGGAATG | 0.0374
AACTATTA | 0.399
GAATAAAA | 0.354
AAAGTAGG | 0.0451
TAGAAAAA | 0.0922
ATAATGAT | 0.275
AAATTAGG | 0.165
GATTGTAA | 0.109
AAAGTTTC | 0.296
TACACATA | 0.242
ATAAGTTA | 0.441
AGTAGATA | 0.202
GGATTTTA | 0.112
ATGATAAT | 0.292
ATATACTC | 0.364
ACTACTTA | 0.377
CAAATGTA | 0.0762
ATTTTTTC | 0.132
GGCGATAA | 0.137
ATGCATGA | -0.142
ACTTGGAC | 0.0426
AATATTCG | 0.326
GTGTTAAC | 0.219
CCTATAAC | 0.186

Sequence | PBM 8-mer E-score
GACTTTGC | 0.127
ACGTATTG | 0.183
AATATTGC | 0.307
AATTATCG | 0.336
TATACTAA | 0.391
AACGTTTG | 0.0612
AGTAAATC | 0.0898
ATTATTAA | 0.446
AATTGTTA | 0.377
CAGGCTCG | -0.325
TACGCACA | 0.0888
AAGAGAAT | 0.126
AAAGCATA | 0.0331
AGTTAAAC | 0.242
AACATATC | 0.286
CTAATCAG | -0.0597
AATGTATA | 0.366
CATAATTC | 0.223
ATCATATA | 0.338
CCATAAGG | -0.19
ATAATAGC | 0.362
ACCCATTA | 0.241
AAATAACA | 0.336
ACTTTTTG | 0.122
AGTATAAA | 0.381

Sequence | PBM 8-mer E-score
GGCTCACC | -0.247
ATGAATAA | 0.368
GCTGCCCA | -0.142
AGAGAAAT | 0.134
CCACGGTC | -0.022
GAAGGAGA | -0.255
AGTAAATG | 0.175
ATTTTTAA | 0.323
GTCAATTA | 0.164
AATAACCT | 0.228
AAAAGTGA | 0.0292
TAATAATA | 0.477
AATTTACA | 0.269
CTATTAAA | 0.283
GTTATATA | 0.456
AATATATC | 0.445
AGTAATTA | 0.421
GCATATAA | 0.374
CGCGCATA | 0.113
AACATGTC | -0.0784
CGTTATCA | 0.111
CCTAACCA | -0.103
AGGGCCCG | -0.227
CTGAATAA | 0.226
ACATCTTC | 0.185

Sequence | PBM 8-mer E-score
ATATATCC | 0.38
GTTAATCA | 0.183
TGGCAACA | -0.122
CATTTAAA | 0.386
TATAAATA | 0.426
AGAATATC | 0.195
AAAGCTGG | -0.0254
ACGCGTCG | -0.0515
AACCGCAA | 0.00741
ATCATTAA | 0.259
CCGATATA | 0.333
ACAGGTCG | -0.216
AGTTAATG | 0.271
CTGATTAA | 0.278
TAGTTTAA | 0.398
CTTAAACA | 0.156
AAATGTAA | 0.373
CCTATATC | 0.0838
AGTCCACT | -0.0256
GGTTATTA | 0.285
AAGTCTCT | 0.0309
CCGAGCGC | -0.231
AATAGAAG | 0.0707
CTTATAGA | 0.0191
CAGCACAA | -0.0547

Sequence | PBM 8-mer E-score
ATAGTATA | 0.38
GTATAGTA | 0.233
CCGACACG | -0.209
AGCTGGCC | -0.255
ATGCATAG | -0.0132
GATATGTA | 0.282
ACACATAA | 0.273
CTATTGTA | 0.34
CATAAGAA | 0.126
AAATTAGT | 0.281
AAGTATAG | 0.167
AATAATAA | 0.478
ATAAAGTG | 0.228
AAGCCGCT | -0.232
GATCGTGA | -0.153
ACTTTAAA | 0.404
AATACATA | 0.324
CGTGCGGA | -0.146
ATCCATGC | -0.188
AAATAAGC | 0.275
GTACCTTA | 0.119
CAAATATC | 0.233
CTAAGTTC | 0.232
CAATATGC | 0.0377
ATATTGTG | 0.251

Sequence | PBM 8-mer E-score
ACAATACT | 0.223
GCTATACA | 0.135
GTGCGTTA | 0.133
TGCGTCAA | -0.0324
ACACTAGT | 0.258
AAGCATAG | -0.033
AATATAAC | 0.42
GACCACCC | -0.296
CTGCAGCC | -0.148
ACATTTAG | 0.177
TAGCATCA | 0.0156
GTTTTCAA | 0.148
AATTTAGA | 0.183
ATAATGCA | 0.36
ATTAAATC | 0.382
GCGCCACC | -0.15
AAAAAGTT | 0.357
CGCGTGAG | -0.167
ATCCCGCC | -0.0462
ATATACTG | 0.322
AGAATAGG | -0.0847
AAGTTGTC | 0.168
TAACAGGA | 0.223
CCAATATC | 0.194
GATAAGGA | -0.0851

Sequence | PBM 8-mer E-score
TGCAAACA | 0.106
TACCTCAA | 0.05
CTGAAAAG | -0.0791
GTAACTTA | 0.37
ATTATCAG | 0.354
ATAGTAAT | 0.353
TGGCGACA | -0.132
CAATATCA | 0.304
GCTAATTA | 0.352
ATGTAGTC | 0.1
CATTATCC | 0.235
AGATATAA | 0.373
ACCCAAAC | 0.192
CTAAGTCA | -0.101
AAATATTC | 0.363
AAAACTGT | 0.0621
ATATTATC | 0.439
ACTGTAAA | 0.266
TCTAATAA | 0.332
